Shown are actives, neighbours in structure and some others; about 10% of the full set was active somewhere.
Luciferase inh: inhibitors of firefly (Photinus pyralis) luciferase. purified P. pyralis luciferase, luminescence, biochemical. Potency, µM (highest dose often 115 µM), most hits filed as inhibitors. 2.5% of 76,000 active. AID 1347043; further: nearly all actives have a fitted effect of over 65% in size
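Biochemical qHTS: compound (6-point titration) added to 10uM D-luciferin plus 10uM ATP in Tris acetate pH 7.5 buffer with Mg, Tween-20 and BSA, then purified enzyme at 10nM; light output imaged.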
GPT2 inh: blocks human glutamate pyruvate transaminase 2 | Q8TD30 | Recombinant GPT2, coupled pyruvate oxidase/HRP Amplex Red fluorescence | Potency, µM (titrated, usually from 57.7 µM), for inactives: top-dose activity change, negative = inhibition, most hits filed as inhibitors | 0.25% of 100,000 active; further: nearly all actives have a fitted effect of over 60% in size
Target sequence (Q8TD30 whole entry, looked up): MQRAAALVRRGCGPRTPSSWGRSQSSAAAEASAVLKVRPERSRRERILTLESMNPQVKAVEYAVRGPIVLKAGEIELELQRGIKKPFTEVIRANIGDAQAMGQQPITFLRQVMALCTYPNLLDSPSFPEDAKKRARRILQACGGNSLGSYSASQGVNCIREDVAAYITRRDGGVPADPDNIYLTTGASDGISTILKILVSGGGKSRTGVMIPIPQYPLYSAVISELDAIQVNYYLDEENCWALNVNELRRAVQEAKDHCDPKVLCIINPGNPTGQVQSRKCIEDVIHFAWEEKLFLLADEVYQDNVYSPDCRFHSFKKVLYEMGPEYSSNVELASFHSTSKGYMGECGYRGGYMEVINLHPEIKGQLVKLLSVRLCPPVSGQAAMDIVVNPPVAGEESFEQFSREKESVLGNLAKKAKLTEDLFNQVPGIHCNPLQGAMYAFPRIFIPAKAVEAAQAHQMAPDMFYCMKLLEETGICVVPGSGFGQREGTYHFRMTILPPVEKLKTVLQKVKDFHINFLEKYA
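Fluorescence read-out: pyruvate from GPT2 turnover coupled to pyruvate oxidase, HRP and Amplex Red (0.2mM ThPP, 0.2U/mL PO and HRP, 50uM Amplex final). Substrates 250uM a-KG, 2mM L-alanine; enzyme 10ng/uL; 30 min RT.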
hNpr1 antagonist: blocks ANP-stimulated signaling of human Npr1 receptor; P16066; HEK293 hNpr1 GloSensor cGMP, ANP-stimulated luminescence; Potency, µM (titrated, usually from 46.3 µM), for the others: top-dose activity change, negative = inhibition, hits mostly inhibitors; 1.6% of 76,000 active; AID 1347048; calls by dose curve; further: nearly all actives have a fitted effect of over 60% in size
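HEK293 cells stably expressing human Npr1 and cGMP GloSensor pGS-40F, loaded 2 h with 2% GloSensor reagent, given compound 30 min at room temperature. Luminescence read before and 20 min after 0.1 nM hNppA.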
NIH3T3 tox: kills NIH 3T3 cells; 4.3% of 94,000 active; NIH 3T3 viability, CellTiter-Glo ATP luminescence, 48-72 h; Potency, µM (top dose mostly 96.7 µM), for inactives: at the highest dose activity change, negative = cytotoxicity, usual class: inhibitors; further: nearly all actives have a fitted effect of over 55% in size
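Cytotoxicity was measured by CellTiter-Glo ATP luminescence after 48 or 72 h compound exposure at 37 °C. Mouse NIH 3T3 fibroblasts were seeded at 400 cells/well and dosed by 23 nL pin transfer.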
HEK293 tox: cytotoxic compounds in HEK 293 cells | HEK 293 viability, ATP luminescence (CellTiter-Glo), 48-72 h | Potency, µM (titrated, usually from 115 µM), for inactives: at the highest dose activity change, negative = cytotoxicity, actives largely listed as inhibitors | 6.6% of 94,000 active | AID 1345083; further: nearly all actives have a fitted effect of over 60% in size
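Pintool-delivered compounds were incubated with HEK 293 cells (250 cells/well) at 37 degree Celsius for 48 or 72 hr. ATP-dependent luminescence (CellTiter-Glo) then reported remaining viable cells.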
Numbers without * were called inactive; i = inactive; ? = inconclusive; nt = no result given; ! = a repeat was not active; [ ] = dose if it differs, or a comment. Unless noted, the call rests on the fitted dose curve; in most records, active means well fitted curve in the direction sought with a large enough effect; inconclusive means small, poorly fitted or top-dose-only effect, or another doubt; inactive means no such curve, though single readings can be large; an effect the other way counts as inactive or inconclusive. On the % scale 0 is the no-effect control and ±100 the full control effect; potency means the concentration at half of the fitted maximal effect.

SMILES | Luciferase inh | GPT2 inh | hNpr1 antagonist | NIH3T3 tox | HEK293 tox
COc1ccc(-c2cc(N3CCN(C(=O)Cc4ccc(F)cc4)CC3)n[nH]2)cc1 | i | i | -2.0% | -11.5% | 2.0%
Cc1ccc(-c2nnc(C3CN(C(=O)c4ccc(Cl)s4)CC34CCOCC4)o2)cc1 (configuration not stated) | i | i | -16.1% | -2.8% | ?
COc1cccc(NC(=O)[C@@H]2C[C@@H](c3ccc(F)cc3)N(Cc3ccccc3)C2)c1 | i | -8.5%[88.5 µM] | ? | 31.6µM* | ?
COc1ccc(CCNC(=O)c2c(C)noc2-c2ccc(OC(F)(F)F)cc2)cc1 | i | -4.6% | -2.0% | -16.3% | 50.1µM*
FC(F)(F)c1ccc2c(c1)nc1n2[C@@H](CNCc2ccccc2)COC1 | i | -12.0%[88.5 µM] | -15.7%[70.6 µM] | ? | ?
CCOc1ccccc1CN1CCCCCCNC(=O)CC1c1ccccc1 (configuration not stated) | i | i | -1.0% | 25.1µM* | 31.6µM*
Cc1ccccc1C(=O)N1CCC(C(=O)N2CCC3(CC2)CC(=O)Nc2ccccc2O3)CC1 | nt | i | nt | -17.0% | ?
COc1ccc(F)cc1-c1ccc(CN2CCC(N[S+](=O)([O-])c3cccs3)C2)cc1 (configuration not stated) | nt | nt | nt | ? | 39.8µM*
O=C(Nc1cc(F)c(F)c(F)c1)N1CCC(OC2CCN(Cc3ccccc3)CC2)CC1 | i | -8.3% | -16.3% | 35.5µM* | ?
O=C(C1CCN(c2nc3ncccc3o2)CC1)N1CCN(Cc2ccccc2)CC1 | nt | i | nt | -25.3% | ?
CN(Cc1ccc(C2CCCCO2)s1)CC1CCN(CCc2ccc(F)cc2)CC1 (configuration not stated) | i | i | -5.6% | ? | 44.7µM*
COc1ccc(NC(=O)c2ccc3c(c2)OCCN(C2CCC2)C3)cn1 | i | i | -2.5%[70.6 µM] | -20.9%[138 µM] | ?
c1coc(-c2nc3ccncc3[nH]2)c1 | ? | 31.6µM*! | 9.7%[70.6 µM] | ? | ?
O[C@@H]1C[C@@H](c2nc(-c3ccc4c(c3)OCO4)no2)N(Cc2ccccc2)C1 | 50.1µM* | i | -5.5%[70.6 µM] | ? | ?
COc1ccccc1Nc1ccnc(N2CCCC(C(=O)NCCCc3ccccc3)C2)n1 (configuration not stated) | nt | i | nt | ? | 50.1µM*
CCc1noc(CC2CCOC3(CCN(S(=O)(=O)c4cc(F)ccc4C)CC3)C2)n1 (configuration not stated) | i | 0.4% | ? | ? | ?
CC(C)NC(=O)N1CCN2C(=O)c3cc(-c4ccc5c(c4)OCO5)ccc3NC(=O)[C@H]2C1 | i | i | -3.8% | -6.6% | ?
CN1CC2(CCN(Cc3cn[nH]c3-c3cccs3)CC2)CC1C(=O)N1CCOCC1 (configuration not stated) | i | i | -6.2% | -17.8% | i
CCN(CC)c1cc(CCC(=O)N2CCC(C)CC2)ccn1 | i | i | 1.8% | -14.2% | ?
O=C(c1n[nH]c2c1CCCC2)N1CCC2(CC1)N=C(c1ccccc1)NO2 | 28.2µM* | i | -24.0% | -15.9% | ?
COc1ccc(Cl)cc1C(=O)N1CCN(c2cc(-c3cccs3)[nH]n2)CC1 | i | i | ? | ? | ?
COc1ccc(-c2nc(C(C)C)nc3c2CCN(C(=O)Nc2ccc(Cl)cc2)CC3)cc1 | i | i | 0.2% | 35.5µM* | ?
CC(C)(C)CC(=O)N1CCC(O)(c2csc(CN3CCc4ccccc4C3)n2)CC1 | i | ? | -20.8%[70.6 µM] | ? | 70.8µM*
C=CCO[C@@H]1C[C@H]2C(=O)Nc3ccc(-c4ccc(F)cc4F)cc3C(=O)N2C1 | i | 1.2%[88.5 µM] | -6.0%[70.6 µM] | 50.1µM* | ?
O=C(N1CCC(c2nc(-c3ccccc3)no2)C1)C1(c2ccccc2)CC1 (configuration not stated) | i | 0.5% | ? | ? | ?
SMILES | Luciferase inh | GPT2 inh | hNpr1 antagonist | NIH3T3 tox | HEK293 tox
CSc1ccc(NC(=O)c2cc3c(s2)CN(C2CC2)C3)cc1 | ? | i | 11.2µM* | ? | ?
O=C(NCc1ccc(F)cc1)C1CCCCN1Cc1ccc(-c2cccs2)cc1 (configuration not stated) | nt | -11.9% | nt | ? | ?
Cn1ccnc1-c1cn(CC2(c3ccccc3F)CCCC2)nn1 | i | ? | -10.4% | ? | ?
CCCN(C)c1nccnc1OC1CCN(C(=O)C(CC)CC)C1 (configuration not stated) | 31.6µM* | i | -14.0% | ? | ?
Cn1ncc2c(C(=O)NC3CCC3)cc(-c3ccccc3F)nc21 | nt | nt | nt | ? | -22.5%[172 µM]
O=c1n(-c2ccc(Cl)cc2)nc2n1CCN(Cc1cccc3ccccc13)C2 | nt | 0.4% | nt | 0.6% | -25.2%
CCn1cc(S(=O)(=O)N2CCCN(Cc3ccncc3)C(c3ccccc3)CC(=O)NCC2)cn1 (configuration not stated) | i | ? | -1.6% | -17.4% | -2.9%
O=[S+]1([O-])NC2(CCN(Cc3cccc4ccccc34)CC2)CNc2ccccc21 | i | 1.8% | -10.9% | ? | 39.8µM*
CCCc1nnc(C[C@@H]2C[C@@H](C(C)C)[C@H](CNCc3cccnc3)C=C2C)o1 | i | -5.9%[88.5 µM] | -11.8%[70.6 µM] | -23.9%[138 µM] | ?
O=C(NCC(F)F)C1CCCCN1Cc1ccc(-c2cccs2)cc1 (configuration not stated) | nt | -0.4% | nt | -25.1% | 25.1µM*
CC(C)CNC(=O)c1ccc2nnc(-c3cc(C(F)(F)F)cc(C(F)(F)F)c3)n2c1 | nt | i | nt | ? | ?
O=C(NCCc1ccc(Cl)cc1)c1nc2sccn2c1-c1ccncc1 | nt | -5.8% | nt | -26.6% | ?
O=C(c1ccccc1Cl)N1CCCC(C(=O)N2CCC(N3Cc4cccn4C3=O)CC2)C1 (configuration not stated) | nt | i | nt | -22.3% | -25.7%
Cc1ccc(-c2cn3c(n2)CO[C@@H](CNC2CCCC2)C3)cc1 | 63.1µM* | -12.6%[88.5 µM] | 3.3%[70.6 µM] | 100µM* | 100µM*
O=C(Nc1cccc(C(F)(F)F)c1)N[C@H]1[C@H](O)[C@@H](N2CCN(c3ccccc3)CC2)[C@@H]2OC[C@H]1O2 | i | i | 0.9% | ? | ?
O=C(C1CCN(c2nccc(Nc3ccccc3Cl)n2)CC1)N1CCC(c2ccccc2)CC1 | nt | i | nt | 39.8µM* | 31.6µM*
O=C(CC1CCCCC1)Nc1cccc(-c2nnc3n2CCCC3)c1 | i | i | -9.9% | -4.7% | -1.6%
COc1ccc(-c2nc(-c3c(C)noc3C)cc3c2cc(C)n3CCN(C)C)cn1 | i | -14.4%[88.5 µM] | -9.9%[70.6 µM] | ? | 79.4µM*
O=C1Nc2ccccc2CN(C/C=C/c2ccccc2)C12CCNC2 (configuration not stated) | nt | 3.3% | nt | 25.1µM* | ?

Compound activity: PubChem, National Center for Advancing Translational Sciences (NCATS)
